The values below come from PubChem BioAssay (NCATS).

The nature of assay [1]: qHTS Assay for Lipid Storage Modulators (AID 1519; calls by dose curve; for activity change, negative = inhibition: % is set by controls: 0 for no effect and ±100 for the full control effect). The conditions noted are these: Drosophila S3 cells, BODIPY lipid droplet/cell ratio, laser cytometry, cells loaded with oleic acid; for activity change, negative = inhibition: at 57.5 µM (top of the series). The essentials:
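Cells seeded at 5,000 per well were treated with compounds over a concentration series and loaded with oleic acid (400 uM, as added). Lipid droplet fluorescence (488 nm excitation, 500-530 nm channel) was read by laser-scanning cytometry and normalized to 20 uM Triacsin C.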
(In general: In qHTS, concentration-response curves come from the screen itself.)

Assay [2] deals with ATP-dependent 6-phosphofructokinase (Trypanosoma brucei brucei) (UniProt O15648). The experiment in a line: qHTS Assay to Find Inhibitors of T. brucei phosphofructokinase: hit validation (AID 492961).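 Note: luminescence reports ADP formed as PFK phosphorylates fructose-6-phosphate with ATP; % is set by controls: 0 for no effect and ±100 for the full control effect.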 The conditions noted are these: T. brucei PFK, ADP-Glo luminescence; series mostly up to 24.3 µM. The essentials: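 Reaction: 0.1 M triethanolamine pH 8.0, 5 mM MgCl2, F6P 0.5 mM, ATP 0.1 mM, PFK 1.25 nM, 45 min RT. Read-out: ADP-Glo luminescence. Analysis: concentration-response fits, classed by r2 and efficacy.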

Assay [3] has as its target Ubiquitin carboxyl-terminal hydrolase 1 (Homo sapiens) (UniProt O94782). The experiment in a line: Inhibitors of USP1/UAF1: Pilot qHTS (AID 504865).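 Note: rhodamine fluorescence freed from ubiquitin-rhodamine substrate followed over time; top concentration of the series differs between compounds; % is set by controls: 0 for no effect and ±100 for the full control effect; nearly all actives have a fitted effect of over 35% in size.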 The following applies: purified USP1/UAF1, Ub-rhodamine cleavage fluorescence; series mostly up to 114 µM. In a few lines:
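Kinetic fluorescence assay: 1nM USP1/UAF1, 15 min compound preincubation, then 150nM Ub-Rho; 480/540 nm.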

For assay [4], the target named is Luciferin 4-monooxygenase (Photinus pyralis) (UniProt P08659). Description: Biochemical firefly luciferase enzyme assay for NPC (AID 624030).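 Note: purified P. pyralis luciferase at 10 nM with luciferin and ATP substrate; 0% = DMSO and -100% = full luciferase inhibition by PTC124 control; nearly all actives have a fitted effect of over 70% in size.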 The following applies: purified P. pyralis luciferase, luminescence, 5 min; series mostly up to 24.9 µM. In a few lines:
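Counter-screen for direct inhibition of the luciferase enzyme by approved-drug library compounds, run at 10 nM enzyme in 50 mM Tris acetate (final). Luminescence was read within 5 min of enzyme-buffer addition and normalized to PTC124 versus DMSO (0%).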

Assay [5] can be described thus: qHTS profiling for inhibitors of Plasmodium falciparum proliferation (AID 504749).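 Note: 0% = DMSO vehicle and full inhibition = artemisinin control; nearly all actives have a fitted effect of over 60% in size.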 The conditions noted are these: P. falciparum in erythrocytes, SYBR Green DNA, 72 h, at 28.7 µM (top of the series). In a few lines:
(§1)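 P. falciparum-infected erythrocytes (0.3% parasitemia, 2.5% hematocrit final) were exposed to compounds for 72 h at 37 C in 5% CO2, then lysed with SYBR Green buffer overnight at room temperature; parasite DNA fluorescence was normalized to artemisinin and DMSO controls.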

The subject of the next assay is 3D7. Described as above. The following applies: P. falciparum in erythrocytes, SYBR Green DNA, 72 h; series mostly up to 12.8 µM. In a few lines:
as §1

For another assay, the system named is C2A. The assay is described as above. The following applies: P. falciparum in erythrocytes, SYBR Green DNA, 72 h; series mostly up to 12.8 µM. In a few lines: as §1
The test system of the next assay is CP201. Described as above. The following applies: P. falciparum in erythrocytes, SYBR Green DNA, 72 h; series mostly up to 12.8 µM. The essentials:
as §1

In a further assay the test system is CP211. The description is as above. The following applies: P. falciparum in erythrocytes, SYBR Green DNA, 72 h; series mostly up to 12.8 µM. In a few lines:
as §1

The test system of the next assay is CP237. The description is as above. The conditions noted are these: P. falciparum in erythrocytes, SYBR Green DNA, 72 h; series mostly up to 12.8 µM. The essentials: as §1
Another assay relates to CP252. The description is as above. The following applies: P. falciparum in erythrocytes, SYBR Green DNA, 72 h; series mostly up to 12.8 µM. The essentials:
as §1

A further assay has as its system CP262. The description is as above. The following applies: P. falciparum in erythrocytes, SYBR Green DNA, 72 h; series mostly up to 12.8 µM. The essentials:
as §1

In the next assay the test system is CP268. The description is as above. The following applies: P. falciparum in erythrocytes, SYBR Green DNA, 72 h; series mostly up to 12.8 µM. In a few lines:
as §1

For the next assay, the system named is CP305. The description is as above. The following applies: P. falciparum in erythrocytes, SYBR Green DNA, 72 h; series mostly up to 12.8 µM. The essentials:
as §1

The next assay deals with CP315. Described as above. The following applies: P. falciparum in erythrocytes, SYBR Green DNA, 72 h; series mostly up to 12.8 µM. The essentials: as §1
A further assay has as its system CP329. The assay is described as above. The conditions noted are these: P. falciparum in erythrocytes, SYBR Green DNA, 72 h; series mostly up to 12.8 µM. The essentials: as §1
The subject of a further assay is HB3. Described as above. The following applies: P. falciparum in erythrocytes, SYBR Green DNA, 72 h; series mostly up to 12.8 µM. In a few lines: as §1
A further assay deals with JCK. The assay is described as above. The following applies: P. falciparum in erythrocytes, SYBR Green DNA, 72 h; series mostly up to 12.8 µM. In a few lines: as §1
For a further assay, the system named is PAD. Described as above. The conditions noted are these: P. falciparum in erythrocytes, SYBR Green DNA, 72 h; series mostly up to 12.8 µM. The essentials: as §1
The subject of a further assay is PC49. Described as above. The conditions noted are these: P. falciparum in erythrocytes, SYBR Green DNA, 72 h; series mostly up to 12.8 µM. In a few lines:
as §1

[6] abbreviates: measured here: cell count channel max response.
Where [7] appears, read: measured here: lipid channel max response.

Inconclusive results are not listed. Active and inactive are the calls of the source. Unless noted, calls come from the whole dose curve; as a rule, active = well fitted curve in the direction sought with a large enough effect; inconclusive = small, poorly fitted or top-dose-only effect, or another doubt; inactive = no such curve, though single readings can be large; an effect the other way counts as inactive or inconclusive.

Ubiquitin carboxyl-terminal hydrolase 1 (Homo sapiens), sequence (O94782 whole entry, looked up): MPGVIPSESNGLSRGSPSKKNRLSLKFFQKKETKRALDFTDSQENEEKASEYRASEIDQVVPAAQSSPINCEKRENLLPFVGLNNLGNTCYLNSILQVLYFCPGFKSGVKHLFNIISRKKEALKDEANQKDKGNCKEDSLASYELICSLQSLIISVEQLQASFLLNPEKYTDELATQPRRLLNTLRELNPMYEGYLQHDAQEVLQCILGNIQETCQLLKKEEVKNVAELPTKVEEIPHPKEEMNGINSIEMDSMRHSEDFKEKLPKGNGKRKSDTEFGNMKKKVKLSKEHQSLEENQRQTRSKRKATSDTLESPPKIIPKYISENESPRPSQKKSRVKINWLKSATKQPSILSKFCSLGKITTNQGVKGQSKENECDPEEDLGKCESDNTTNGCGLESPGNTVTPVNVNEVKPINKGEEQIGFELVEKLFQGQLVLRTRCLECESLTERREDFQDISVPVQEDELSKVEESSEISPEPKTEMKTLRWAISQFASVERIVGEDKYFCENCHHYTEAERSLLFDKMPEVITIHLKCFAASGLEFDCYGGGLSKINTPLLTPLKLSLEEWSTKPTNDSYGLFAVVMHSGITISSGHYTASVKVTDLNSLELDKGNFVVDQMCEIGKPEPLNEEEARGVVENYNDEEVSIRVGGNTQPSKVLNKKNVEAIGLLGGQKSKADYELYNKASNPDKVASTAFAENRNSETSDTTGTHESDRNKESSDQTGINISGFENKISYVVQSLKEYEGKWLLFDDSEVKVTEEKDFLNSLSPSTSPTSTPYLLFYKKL
Luciferin 4-monooxygenase (Photinus pyralis), sequence (P08659 whole entry, looked up): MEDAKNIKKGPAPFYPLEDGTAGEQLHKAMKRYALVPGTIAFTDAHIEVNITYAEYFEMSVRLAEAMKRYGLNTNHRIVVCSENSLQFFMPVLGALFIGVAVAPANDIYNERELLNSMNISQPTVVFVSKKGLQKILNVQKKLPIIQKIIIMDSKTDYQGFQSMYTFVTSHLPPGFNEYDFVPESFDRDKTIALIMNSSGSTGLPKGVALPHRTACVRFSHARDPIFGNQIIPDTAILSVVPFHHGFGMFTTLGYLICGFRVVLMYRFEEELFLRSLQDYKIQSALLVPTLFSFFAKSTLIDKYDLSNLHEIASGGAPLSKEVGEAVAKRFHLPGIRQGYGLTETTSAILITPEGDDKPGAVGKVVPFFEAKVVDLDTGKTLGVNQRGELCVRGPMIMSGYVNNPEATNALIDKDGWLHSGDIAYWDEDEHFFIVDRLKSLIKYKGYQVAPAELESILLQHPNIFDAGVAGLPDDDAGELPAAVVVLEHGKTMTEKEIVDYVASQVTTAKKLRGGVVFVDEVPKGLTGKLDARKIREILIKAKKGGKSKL
ATP-dependent 6-phosphofructokinase (Trypanosoma brucei brucei), sequence (O15648 whole entry, looked up): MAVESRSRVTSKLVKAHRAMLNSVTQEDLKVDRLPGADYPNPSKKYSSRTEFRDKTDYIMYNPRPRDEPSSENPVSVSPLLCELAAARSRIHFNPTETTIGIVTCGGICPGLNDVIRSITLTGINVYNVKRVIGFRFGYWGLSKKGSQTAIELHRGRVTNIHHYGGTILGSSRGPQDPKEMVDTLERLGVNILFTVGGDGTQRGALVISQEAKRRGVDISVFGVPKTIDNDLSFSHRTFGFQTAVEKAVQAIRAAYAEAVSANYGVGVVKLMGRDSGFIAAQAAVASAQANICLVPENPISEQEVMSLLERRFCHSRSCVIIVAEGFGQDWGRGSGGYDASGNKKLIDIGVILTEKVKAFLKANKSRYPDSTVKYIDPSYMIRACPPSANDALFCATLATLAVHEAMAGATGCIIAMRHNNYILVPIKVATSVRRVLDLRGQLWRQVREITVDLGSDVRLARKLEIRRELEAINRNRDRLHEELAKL

With `C[C@]12CCC(=O)C=C1CCC1C2C(=O)C[C@]2(C)C1CC[C@]2(O)C(=O)CO` (some centres undefined), in [1], the activity change, negative = inhibition was -0.346% (inactive). Also, the max response in assay [1] (setting [6]) turned out to be 22.5%; in assay [1] (setting [7]) it was 22%. The molecule was classed as inactive in assay [2]. Further, the Potency entry (in assay [3]; in assay [4]; in the assay on 3D7; with C2A; in the assay with CP201; with CP211) was “inactive” in each case. The Potency result with CP237, in the assay with CP252, in the assay with CP262, with CP268, in the assay with CP305 and in the assay with CP315 was “inactive” throughout. Moreover, the Potency result in the assay with CP329, in the assay with HB3, in the assay with JCK, with PAD and in the assay with PC49 was “inactive” each time. Besides, the activity, negative = inhibition in assay [5] (parasite line A) is 3.27% (inactive); in assay [5] (parasite line B), -0.753% (inactive).
Consider `CN1CC(=O)N=C1N`, for which the activity change, negative = inhibition in assay [1] was 4.35% (inactive). The max response stood at 5.89% in [1] (setting [6]) and 9.11% in [1] (setting [7]). In addition, the outcome in [2] was inactive. Moreover, the Potency result (in [3]; in assay [4]; in the assay with 3D7; with C2A; in the assay with CP201; in the assay on CP211) was “inactive” each time. For the same molecule, the Potency entry in the assay on CP237, with CP252, in the assay with CP262, in the assay with CP268, in the assay on CP305 and in the assay with CP315 was “inactive” in each case. Also, the Potency entry with CP329, in the assay with HB3, with JCK, in the assay on PAD and in the assay on PC49 was “inactive” each time. The activity, negative = inhibition was 1.94% (inactive) in assay [5] (parasite line A) and 0.298% (inactive) in assay [5] (parasite line B).
As to `O=C1OC(CO)C(O)C(O)C1O` (centres undefined), the activity change, negative = inhibition in assay [1] was 6.29% (inactive). Further, the max response in assay [1] (setting [6]) was 17.3%; in assay [1] (setting [7]), 26.8%. Besides, the call in assay [2] was inactive. In addition, the Potency entry (in [3]; in [4]; in the assay with 3D7; in the assay with C2A; in the assay on CP201; in the assay with CP211) was “inactive” in each case. The Potency entry with CP237, with CP252, in the assay on CP262, in the assay on CP268, with CP305 and with CP315 was “inactive” each time. Besides, the Potency result in the assay on CP329, in the assay on HB3, in the assay with JCK, with PAD and in the assay on PC49 was “inactive” throughout. Also, the activity, negative = inhibition in assay [5] (parasite line A) is 11.9% (inactive); in assay [5] (parasite line B), -2.03% (inactive).
In the case of `CCC(CCC(C)C1CCC2C3CC=C4CC(O)CC[C@@]4(C)C3CC[C@@]12C)C(C)C` (some centres undefined), the activity change, negative = inhibition in [1] was 3.18% (inactive). The max response amounted to 9.21% in assay [1] (setting [6]) and 15.1% in assay [1] (setting [7]). Besides, the call in assay [2] was inactive. Besides, the Potency entry (in assay [3]; in [4]; in the assay on 3D7; in the assay with C2A; in the assay with CP201; in the assay on CP211) was “inactive” throughout. For the same molecule, the Potency entry in the assay with CP237, in the assay on CP252, with CP262, with CP268, in the assay with CP305 and in the assay on CP315 was “inactive” in each case. Also, the Potency entry with CP329, with HB3, in the assay with JCK, with PAD and with PC49 was “inactive” throughout. For the same molecule, the activity, negative = inhibition in [5] (parasite line A) is -3.58% (inactive); in [5] (parasite line B), 13.1% (inactive).
Regarding `CCC(C)C(=O)OC1CCC=C2C=CC(C)C(CCC3CC(O)CC(=O)O3)[C@@H]21` (some centres undefined), the activity change, negative = inhibition in assay [1] was 0.311% (inactive). The figures for the max response in [1] (setting [6]) and in assay [1] (setting [7]) were 8.24% and 6.43%, respectively. Further, the molecule was called inactive in assay [2]. The Potency entry (in [4]; with 3D7; with C2A; with CP201; in the assay with CP211; in the assay on CP237) was “inactive” each time. Besides, the Potency result in the assay on CP252, in the assay with CP262, with CP268, in the assay with CP305, with CP315 and in the assay with CP329 was “inactive” throughout. Also, the Potency result with HB3, with JCK, in the assay on PAD and in the assay with PC49 was “inactive” throughout. For the same molecule, the activity, negative = inhibition in assay [5] (parasite line A) was 6.36% (inactive); in [5] (parasite line B) it was -8.04% (inactive).
